Results published in PubChem BioAssay (NCI).
This is part of a sample that, as a whole, favours compounds with a hit. Of some 79,000 tested, about 15% had one in any assay. Calls of active or inactive are those of the source. Cut-off read from the data, not from the text of the source: active = growth inhibition above about 70%; inactive = the rest.

What was measured:
[1] = NCI Yeast Anticancer Drug Screen. Data for the rad50 strain (AID 155);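 note: 0% = growth of vehicle-only cultures of the same strain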; settings: S. cerevisiae rad50 strain growth inhibition, hits give high values
In short: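 Genetically altered yeast (DNA repair pathway); compound treatment; growth inhibition vs vehicle ctrl.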

[2] = NCI Yeast Anticancer Drug Screen. Data for the mec2-1 strain (AID 157); settings: S. cerevisiae mec2-1 strain, hits give high values
In short: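 Cells of the genetically defined mec2-1 yeast strain are incubated with test compound. Inhibition of growth is calculated against vehicle-treated controls.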

[3] = NCI Yeast Anticancer Drug Screen. Data for the sgs1 mgt1 strain (AID 161);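 note: 0% = growth of cultures given vehicle only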; settings: S. cerevisiae sgs1 mgt1 strain, hits give high values
In short: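 Mutant yeast exposed to compound; growth scored against vehicle-only wells.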

[4] = NCI Yeast Anticancer Drug Screen. Data for the cln2 rad14 strain (AID 165);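 note: 0% = growth equal to vehicle treated cultures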; settings: S. cerevisiae cln2 rad14 strain, hits give high values
In short: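 The screen exposed genetically defined yeast (cln2 rad14) to test compounds and scored growth inhibition relative to vehicle-treated controls.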

[5] = NCI Yeast Anticancer Drug Screen. Data for the bub3 strain (AID 167); settings: S. cerevisiae bub3 mutant strain, hits give high values
In short: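 Yeast carrying a defined mutation is treated with each compound, and growth is compared with that of vehicle-exposed cells to give inhibition.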

[6] = NCI Yeast Anticancer Drug Screen. Data for the mlh1 rad18 strain (AID 175); settings: S. cerevisiae mlh1 rad18 strain growth inhibition, hits give high values
In short: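 Compound-treated yeast growth, normalised to vehicle controls. Strain bears defined DNA repair mutations.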

[7] = at 5.0 µM (retest, dose inferred, filed as 0.5)
[8] = at 50.0 µM (retest, dose inferred, filed as 5.0)

Measured: growth inhibition

Cc1nn(C(=S)S)c(C)c1N=Nc1cccc(F)c1
active: [1]; at 50.0 µM 88.2% | [3]; at 50.0 µM 88.6% | [5]; at 50.0 µM 72.5% | [6]; at 50.0 µM 90%
inactive: [1]; [7] 15% | [1]; [8] 29% | [2]; [7] -1% | [2]; [8] 18% | [2]; at 50.0 µM 46.1% | [3]; [7] 5% | [3]; [8] -1% | [4]; [7] 1% | [4]; [8] 5% | [4]; at 50.0 µM 24.4% | [5]; [7] -1% | [5]; [8] 7% | [6]; [7] -1% | [6]; [8] 21%

CC(=O)NS(=O)(=O)c1ccc(N=Cc2cc(Cl)cc(Cl)c2O)cc1
active: [1]; [8] 98% | [1]; at 50.0 µM 83% | [2]; [8] 99% | [2]; at 50.0 µM 92.1% | [3]; [8] 79% | [4]; [8] 98% | [4]; at 50.0 µM 87.8% | [5]; [8] 99% | [5]; at 50.0 µM 90.7% | [6]; [8] 99% | [6]; at 50.0 µM 88%
inactive: [1]; [7] 25% | [2]; [7] 19% | [3]; [7] 13% | [3]; at 50.0 µM 44.5% | [4]; [7] 46% | [5]; [7] 44% | [6]; [7] 67%

CCOC(=O)Cc1csc2[n+]1C(=O)/C(=C\c1cccc(Cl)c1Cl)S2
inactive: [1]; [7] 11% | [1]; [8] 20% | [1]; at 50.0 µM 69.4% | [2]; [7] 0% | [2]; [8] 28% | [2]; at 50.0 µM 60% | [3]; [7] 1% | [3]; [8] 52% | [4]; [7] -11% | [4]; [8] 32% | [4]; at 50.0 µM 31.8% | [5]; [7] -32% | [5]; [8] 52% | [6]; [7] 14% | [6]; [8] 29%
active: [3]; at 50.0 µM 83.4% | [5]; at 50.0 µM 75.8% | [6]; at 50.0 µM 72.5%

O=C1C(Br)=C(Br)C(=O)c2ccccc21
active: [1]; [7] 100% | [1]; [8] 95% | [1]; at 50.0 µM 92.5% | [2]; [7] 100% | [2]; [8] 96% | [2]; at 50.0 µM 94.2% | [3]; [7] 100% | [3]; [8] 95% | [3]; at 50.0 µM 94.5% | [4]; [7] 100% | [4]; [8] 95% | [4]; at 50.0 µM 90.9% | [5]; [7] 100% | [5]; [8] 98% | [5]; at 50.0 µM 96.7% | [6]; [7] 99% | [6]; [8] 91% | [6]; at 50.0 µM 89.9%

COc1ccc(N=Cc2cc(Br)cc(Br)c2O)cc1.COc1ccc(N=Cc2cc(Br)cc(Br)c2O)cc1.[Co]
inactive: [4]; [7] 48% | [4]; [8] 66% | [4]; at 50.0 µM 52.7% | [5]; [8] 59% | [5]; at 50.0 µM 62.6%
active: [1]; [7] 79% | [1]; [8] 75% | [1]; at 50.0 µM 74% | [2]; [7] 80% | [2]; [8] 88% | [2]; at 50.0 µM 79.6% | [3]; [7] 90% | [3]; [8] 85% | [3]; at 50.0 µM 90.6% | [5]; [7] 86% | [6]; [7] 97% | [6]; [8] 78% | [6]; at 50.0 µM 80.8%
